HP1b chromo inh = blocks HP1-beta chromodomain binding to methylated histone tails | P83916 | AlphaScreen HP1-beta / biotin-H3K9me3 peptide binding | Potency, µM (titrated, usually from 114 µM), hits mostly inhibitors | 390,000 compounds, 0.56% hits | AID 540317; also: nearly all actives have a fitted effect of over 70% in size
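Compound inhibition of the preformed complex between 50 nM HP1-beta and 50 nM biotinylated H3K9me3 peptide was read by AlphaScreen. Buffer was PBS pH 7.4 with 0.01% Tween-20. Incubations ran 30 min at room temperature, with 10 ug/mL donor/acceptor beads.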
JMJD2A Tudor = inhibitors of human JMJD2A Tudor domain | AlphaScreen JMJD2A-Tudor / H3K4me3 peptide binding | Potency, µM (top dose mostly 114 µM), hits mostly inhibitors | 390,000 compounds, 4.4% hits | AID 504339; also: nearly all actives have a fitted effect of over 50% in size
BAZ2B inh = BAZ2B (human) inhibition; Q9UIF8; AlphaScreen BAZ2B-H3K14Ac peptide displacement; Potency, µM (highest dose often 114 µM), usual class: inhibitors; 360,000 compounds, 4.4% hits; AID 504333; also: nearly all actives have a fitted effect of over 60% in size
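BAZ2B 50 nM plus b-H3(5-23)K14Ac 50 nM, PBS pH 7.4/0.01% Tween-20, 30 min RT; compound added (max 110 uM), 30 min RT; streptavidin donor/Ni-chelate acceptor beads 10 ug/mL final, 20 min dark; AlphaScreen read.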
G9a inh = inhibitors of human histone lysine methyltransferase G9a; Q96KQ7; G9a H3K9 monomethylation, AlphaScreen, 2 h; Potency, µM (top dose mostly 102 µM), usual class: inhibitors; 350,000 compounds, 8.8% hits; also: nearly all actives have a fitted effect of over 75% in size
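G9a (20 nM) was preincubated 15 min with compound, then reacted 2 h at room temperature with 500 nM biotin-H3K9 peptide and 20 µM SAM. Monomethyl-H3K9 detected by AlphaScreen using anti-H3K9me1 antibody.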
PLK1 PBD block = blocks phosphopeptide binding to human PLK1 polo-box domain. P53350. Plk1 PBD binding of FITC phosphopeptide, fluorescence polarization. Potency, µM, actives largely listed as inhibitors. 360,000 compounds, 2.8% hits; also: series mostly up to about 57 µM; nearly all actives have a fitted effect of over 65% in size
Sfp PPTase inh = blocks B. subtilis Sfp PPTase activity; Biochemical Sfp PPTase activity, qHTS; Potency, µM, actives largely listed as inhibitors; 310,000 compounds, 3.5% hits; AID 1490;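 also: the enzyme is Sfp with the accession as filed and its product quenches rhodamine fluorescence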
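With Hepes-Na pH 7.6 buffer containing 10 mM MgCl2, Sfp (15 nM) modified BHQ-2-YbbR (12.5 uM) using rhodamine-CoA (5 uM). Two reads 30 minutes apart at 525/598 nm yielded each well's rate.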
Hits are given with their value; ! = not confirmed by another sample; [ ] = another dose, or the depositor's remark. Hits are enriched below; roughly 12% of the tested compounds scored in any of these assays. Calls follow the shape of the dose curve; as a rule, active = well fitted curve in the direction sought with a large enough effect; inconclusive = small, poorly fitted or top-dose-only effect, or another doubt; inactive = no such curve, though single readings can be large; an effect the other way counts as inactive or inconclusive.

Results for CC1=CC(C)(C)Nc2ccccc21 ?
HP1b chromo inh: inactive; JMJD2A Tudor: inconclusive; BAZ2B inh: 50.1µM!; G9a inh: inactive[0.501 µM]; PLK1 PBD block: inactive; Sfp PPTase inh: 79.4µM

Results for Cn1ccc(C(=O)Nc2sc3c(c2C#N)CCC3)n1 ?
HP1b chromo inh: inactive; JMJD2A Tudor: inactive; BAZ2B inh: inconclusive; G9a inh: 35µM; PLK1 PBD block: inconclusive; Sfp PPTase inh: inactive

Results for CC(C)Cn1cnc2c(Sc3c([N+](=O)[O-])ncn3C)nc(N)nc21 ?
HP1b chromo inh: inactive; JMJD2A Tudor: inactive; PLK1 PBD block: inactive

What do the screens show for `Cc1ccc(OCC(=O)N/N=C/c2cccnc2)cc1`?
HP1b chromo inh: inactive; JMJD2A Tudor: inactive; BAZ2B inh: inactive; G9a inh: inactive[0.501 µM]; PLK1 PBD block: inactive; Sfp PPTase inh: inactive

Results for COc1cc(NC(=O)CN2C(=O)CN(C)C(=O)c3ccccc32)cc(OC)c1OC ?
HP1b chromo inh: inactive; JMJD2A Tudor: inactive; BAZ2B inh: inactive; G9a inh: inactive

Results for Cc1cc(C)nc(SCC(=O)c2ccc3c(c2)OCCO3)n1 ?
HP1b chromo inh: inactive; JMJD2A Tudor: inactive; BAZ2B inh: inactive; G9a inh: inactive[12.7 µM]; PLK1 PBD block: inactive; Sfp PPTase inh: inactive

What do the screens show for `COc1cc(OC)cc(-c2n[nH]c(=S)n2-c2ccc3c(c2)OCO3)c1`?
HP1b chromo inh: inactive; JMJD2A Tudor: 20µM; BAZ2B inh: inactive; G9a inh: 1.8µM; PLK1 PBD block: inactive; Sfp PPTase inh: inconclusive

Results for O=C(CS(=O)(=O)c1cn(CC(=O)N2CCCC2)c2ccccc12)Nc1ccccc1 ?
HP1b chromo inh: inactive; JMJD2A Tudor: inactive; BAZ2B inh: inactive; G9a inh: inactive; PLK1 PBD block: inactive; Sfp PPTase inh: inactive

What do the screens show for `CC1CCN(c2ccc(NC(=S)NC(=O)c3ccco3)cc2)CC1`?
HP1b chromo inh: inactive; JMJD2A Tudor: inconclusive; BAZ2B inh: 8.9µM; G9a inh: inactive[12.7 µM]; PLK1 PBD block: inactive; Sfp PPTase inh: inactive

How did O=C1CC(c2ccccc2)CC(O)=C1C=Nc1ccccc1 (stereo not given) do in these assays?
HP1b chromo inh: inactive; JMJD2A Tudor: inconclusive; BAZ2B inh: inactive; G9a inh: inactive; PLK1 PBD block: 23.8µM; Sfp PPTase inh: inactive

How did CCOc1ccc(Cc2c(C)[nH]c3ccc(C(=O)O)cc3c2=S)cc1 do in these assays?
HP1b chromo inh: inactive; JMJD2A Tudor: 25µM; BAZ2B inh: inactive; G9a inh: 13µM; PLK1 PBD block: inactive; Sfp PPTase inh: 56µM

How did N#Cc1nc(COc2ccccc2)oc1N1CCCCCC1 do in these assays?
HP1b chromo inh: inconclusive; JMJD2A Tudor: inconclusive; BAZ2B inh: 35µM; G9a inh: 45µM; PLK1 PBD block: inactive; Sfp PPTase inh: inactive

What do the screens show for `COc1cc(NC(=O)CSc2nnc3ccccn23)cc(OC)c1OC`?
PLK1 PBD block: inactive

What do the screens show for `CCSC1OC(C(COC(C)=O)OC(C)=O)C(OC(C)=O)C1NC(C)=S` (stereo not given)?
HP1b chromo inh: inactive; JMJD2A Tudor: inactive; PLK1 PBD block: inconclusive

Results for C/C(CCN1CCCc2nc(C)c(C)cc21)=N\O[C@@H](C)c1cn([C@H](CO)Cc2ccccc2)nn1 ?
Sfp PPTase inh: inactive

Results for CCOC(=O)c1[nH]cnc1C(=O)Nc1ccccn1 ?
HP1b chromo inh: inactive; JMJD2A Tudor: inactive; BAZ2B inh: 79.4µM; G9a inh: inconclusive; PLK1 PBD block: inactive; Sfp PPTase inh: inactive

How did CCOC(=O)C1=C(CSc2nc(-c3ccncc3)ccc2C#N)OC(N)=C(C#N)C1c1ccc(OC)cc1 (stereo not given) do in these assays?
HP1b chromo inh: inactive; JMJD2A Tudor: inconclusive; BAZ2B inh: inconclusive; G9a inh: 40µM; PLK1 PBD block: inactive; Sfp PPTase inh: inconclusive

Results for CC1CCN(C(=O)c2ccc3c(c2)N(Cc2ccccc2)C(=O)c2ccccc2S3(=O)=O)CC1 ?
HP1b chromo inh: inactive; JMJD2A Tudor: inactive; BAZ2B inh: inactive; G9a inh: inactive

Compound activity deposited in PubChem by National Center for Advancing Translational Sciences (NCATS).
